Experimental data taken from PubChem BioAssay AID1259240 (Keith Lab, Institute of Cancer Science, University of …, 2017).
Calls of active or inactive are those of the source. No stated cut-off is given here; in the data, active means fold change mostly below about -2 (no sharp cut-off); inactive means mostly above about -1.8.

Experiment: modulation of TERT promoter-driven luciferase – cell-based, luciferase reporter, human, primary screen (AID 1259240)
Settings: A2780 TERT promoter luciferase reporter, 16 h; at 20 µM, fold versus average of vehicle-only wells

Fold change, inactive:
CCOC(=O)Cn1c(=O)oc2cc(S(=O)(=O)NCc3ccccn3)ccc21 1.36
CCN1C(=O)C2(/C(=C(/O)c3ccc(OC)cc3)C(=O)C(=O)N2CCOC)c2ccccc21 (stereo not given) 1.29
CCOC(=O)N1CCC(Nc2c(N3CCN(c4ccccc4)CC3)c(=O)c2=O)CC1 -1.05
CCN(CC)C(=O)C1=C(C)Nc2nc3ccccc3n2C1c1ccncc1 (stereo not given) -1.02
Cc1nc(SCc2cccc(C(F)(F)F)c2)c2c(=O)n(C)c(=O)n(C)c2n1 1.26
CN(CC(=O)NCC1CCCO1)S(=O)(=O)c1ccc2c(c1)c(=O)n(C)c(=O)n2C (stereo not given) 1.06
CC1CCN(c2nnc(NC(=O)Nc3ccc(F)cc3)s2)CC1 -1.1
O=C(CSc1nc(-c2ccc(F)cc2)cc(C(F)(F)F)n1)NCCCn1ccnc1 -1.16
O=C(CCCc1nnc2n3nc(-c4ccccc4)nc3c3ccccc3n12)NCC1CCCO1 (stereo not given) 1.2
CCOCCCNc1nc2c(-c3ccccc3)nnn2c2ccccc12 1.12
COCCCNc1nc2c(-c3ccccc3)nnn2c2ccccc12 1.02
CC(C)OCCCNC(=O)Cc1ccc(NC2=NC3CS(=O)(=O)CC3S2)cc1 (stereo not given) -1.17
Clc1ccc(CNc2ccc3nncn3n2)cc1 -1.3
Cc1ccc(Cl)cc1N1C(=O)Nc2ccccc2N1O -1.07
CC1CCCC(NC(=O)CC(C)(C)CC2=NS(=O)(=O)c3ccccc3N2)C1C (stereo not given) 1.01
Cc1ccc2nc(Cl)c3nncn3c2c1 1.44
CCOC(=O)c1nn(-c2ccc(C)cc2)c(=O)c2c(NC(=O)c3ccc(C)c([N+](=O)[O-])c3)scc12 1.24
CN(C)CCN1C(=O)C(=O)/C(=C(\O)c2ccc(F)cc2)C12C(=O)N(C)c1ccccc12 (stereo not given) -1.34
COc1cc(-c2nc3sccn3c2Nc2ccc(OC)c(OC)c2)ccc1O -1.31
CS(=O)(=O)Nc1ccc(C2=NN(C(=O)c3ccco3)C(c3ccco3)C2)cc1 (stereo not given) 1.01
O=C(NC1CCCC1)c1ccc2nc(N3CCOCC3)sc2c1 -1.15
CCn1ncc(CNC(=O)c2cnn3c(C(F)F)cc(-c4ccc(C)cc4)nc23)c1C 1.02
CC(Sc1nc(-c2ccco2)nc2c1c(=O)n(C)c(=O)n2C)C(=O)O (stereo not given) 1.38
COc1cc(OC)c(NC(=O)Nc2cc3sccc3n2C)cc1Cl 1.13
COc1ccccc1NC(=O)Nc1ccc2c(c1)C(=O)OC2 1.33
CCOC(=O)C1CCN(c2c(N(C)C3CCCCC3)c(=O)c2=O)CC1 1.32
Cn1c(=O)c(=O)n(C)c2cc(S(=O)(=O)N3CCC(C(N)=O)CC3)ccc21 -1.21
FC(F)(F)c1cccc(N2CCN(c3ccc4nncn4n3)CC2)c1 -1.15
Cc1nc2c(-c3ccccc3)c(C)nn2c(C)c1CCC(=O)NO -1.49
CCc1c(C)sc(NC(=O)c2cc(C)no2)c1C#N 1.32
COc1ccccc1-c1cc(N)n(S(=O)(=O)c2ccc([N+](=O)[O-])cc2)n1 -1.09
Cn1c(=O)oc2cc(S(=O)(=O)N3CCCC(C(=O)NC4CCCCCCC4)C3)ccc21 (stereo not given) 1.03
O=C(CSc1nnc2ccc3ccccc3n12)Nc1ccc2c(c1)OCCO2 1.3
CN(C)CCNC(=O)C(=O)Nc1ccc2nc3n(c(=O)c2c1)CCCCC3 1.06

Fold change, active:
COc1ccc(-c2noc(-c3ccc(Cl)cc3)n2)cc1OC -4.04
CCOc1nc(-c2ccncc2)nc2ccccc12 -4.22
CCn1c(SCc2nc(-c3ccc(Cl)cc3)no2)nnc1-c1ccco1 -2.86
COc1ccc(Cl)cc1Nc1nc(-c2c(C)nc3ncccn23)cs1 -3.45

outcome, inactive:
O=C1Nc2ccc(Br)cc2/C1=C\c1nc2ccccc2c(=O)n1-c1cccc(C(=O)O)c1
CC1=C(C(=O)Nc2ccccc2)C(c2ccccn2)n2nc(CCCO)nc2N1 (stereo not given)
